N-glyco inh = N-linked glycosylation inhibition | D54 ERlucT glycosylation luciferase reporter, 24 h; percent of 100 nM tunicamycin response | reporter increase, % at 12.5 µM | 360,000 tested, 0.23% active;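 active = mean luciferase reporter signal, scaled so untreated is 0 and the glycosylation-blocking control 100, at or above a set limit in every replicate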;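 note: luciferase carries N-glycosylation sites so blocking glycosylation raises the light; 0% = median of neutral control wells and 100% = median of 100 nM tunicamycin wells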
PAX8 inh HTS = PAX8 transcriptional activity inhibition; RMG-I TPO-luciferase reporter, SteadyGlo, 24 h; inhibition, % at 12.6 µM; 360,000 tested, 1.2% active; AID 652154;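 active = mean replicate inhibition at least 60% with every replicate also reaching 60%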;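 note: luciferase light reporting Pax8 driven TPO promoter activity; plate controls were median of neutral control wells for no effect and mitoxantrone controls for full effect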
HIV Env fusion = HIV envelope-mediated fusion inhibition. HeLa-JRFL Env/CEM21 cell fusion, luciferase. inhibition, % at 12.3 µM. 360,000 tested, 1.1% active;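 active = mean replicate inhibition score of at least 50 and every replicate individually at or above 50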;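 note: 0% = plate neutral controls and 100% = maraviroc near 300 nM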
Shn3 3UTR inh = reduces Shn3 3'UTR luciferase signal in osteoblasts; 360,000 tested, 0.52% active; Clone20 osteoblast Shn3 3'UTR firefly luciferase, 24 h; inhibition, % at 12.5 µM;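 active = mean inhibition of at least 75% with every replicate also reaching 75%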;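 note: 0% = median of neutral control wells and 100% = pilot-screen positive control compound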
NSD2 HMT inh = blocks human histone methyltransferase NSD2; O96028; NSD2 peptide methylation, AlphaScreen, 120 min; inhibition, % at 12.5 µM; 310,000 tested, 0.54% active; AID 743445; in the data active = inhibition above about 50%
Target sequence (O96028 whole entry, looked up): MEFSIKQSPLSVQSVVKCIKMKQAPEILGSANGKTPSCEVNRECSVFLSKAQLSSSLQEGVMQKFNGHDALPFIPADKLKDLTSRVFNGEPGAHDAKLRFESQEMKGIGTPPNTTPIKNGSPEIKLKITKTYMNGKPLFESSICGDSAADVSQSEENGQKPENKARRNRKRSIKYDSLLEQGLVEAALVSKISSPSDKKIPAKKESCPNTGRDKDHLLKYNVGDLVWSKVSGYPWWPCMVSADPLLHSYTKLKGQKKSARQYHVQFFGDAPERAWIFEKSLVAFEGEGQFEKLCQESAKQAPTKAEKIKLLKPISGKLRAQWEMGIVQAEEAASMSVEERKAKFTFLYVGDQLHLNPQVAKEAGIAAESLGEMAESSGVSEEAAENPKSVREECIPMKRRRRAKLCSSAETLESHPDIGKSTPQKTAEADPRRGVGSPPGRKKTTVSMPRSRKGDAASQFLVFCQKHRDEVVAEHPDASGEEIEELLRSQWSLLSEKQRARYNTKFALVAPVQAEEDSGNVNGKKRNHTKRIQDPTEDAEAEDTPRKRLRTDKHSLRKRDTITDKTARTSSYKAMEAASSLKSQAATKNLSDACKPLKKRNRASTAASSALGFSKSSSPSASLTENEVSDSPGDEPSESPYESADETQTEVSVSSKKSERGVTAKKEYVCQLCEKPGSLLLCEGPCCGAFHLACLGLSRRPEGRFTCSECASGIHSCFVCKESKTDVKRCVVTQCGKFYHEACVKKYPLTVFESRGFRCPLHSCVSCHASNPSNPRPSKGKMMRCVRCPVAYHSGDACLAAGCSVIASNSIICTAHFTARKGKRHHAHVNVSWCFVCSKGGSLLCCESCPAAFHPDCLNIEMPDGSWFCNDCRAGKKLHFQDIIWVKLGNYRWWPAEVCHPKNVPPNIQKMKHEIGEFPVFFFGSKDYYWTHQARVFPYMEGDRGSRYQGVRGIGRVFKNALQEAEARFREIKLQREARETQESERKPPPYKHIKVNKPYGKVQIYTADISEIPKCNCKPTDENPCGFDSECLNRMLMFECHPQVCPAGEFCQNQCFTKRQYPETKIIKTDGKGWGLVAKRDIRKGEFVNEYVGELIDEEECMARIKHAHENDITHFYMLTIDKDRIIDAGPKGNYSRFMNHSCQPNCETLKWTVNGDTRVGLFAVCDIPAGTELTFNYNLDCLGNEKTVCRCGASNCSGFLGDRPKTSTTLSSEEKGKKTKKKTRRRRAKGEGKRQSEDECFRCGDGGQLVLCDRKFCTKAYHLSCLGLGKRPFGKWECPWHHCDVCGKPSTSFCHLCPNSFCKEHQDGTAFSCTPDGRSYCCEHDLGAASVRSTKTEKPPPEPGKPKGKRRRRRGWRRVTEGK
EBV LMP1 NFkB = inhibitors of Epstein-Barr LMP1-induced NF-kappaB reporter; LMP1-induced NF-kappaB luciferase reporter cells, luminescence; AID 504558; inhibition, % at 12.5 µM; 350,000 tested, 0.69% active; in the data active = inhibition above about 41%;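 note: 0% = neutral control wells and 100% = reference inhibitor control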
An asterisk follows results filed as active; ! = not confirmed by another sample; [ ] = remark or other dose. This is a sample that favours compounds with a hit; in the whole collection about 2.8% have one here.

How did COc1cccc(S(=O)(=O)N(C)C[C@@H]2Oc3cc(C#CCC(C)C)ccc3S(=O)(=O)N([C@@H](C)CO)C[C@@H]2C)c1 do in these assays?
HIV Env fusion: 85.2*[16.7 µM]

Results for CCN1CCN(S(=O)(=O)c2cc(OCC(=O)NC3CCCCC3)c(C)cc2Cl)CC1 ?
N-glyco inh: -3.8; PAX8 inh HTS: 5.6; HIV Env fusion: -25.1; Shn3 3UTR inh: 57.5; NSD2 HMT inh: 9.4; EBV LMP1 NFkB: 26.1

What do the screens show for `CN(C)CCCNC(=O)C[C@@H]1CC[C@@H]2[C@H](COc3ccc(NC(=O)c4ccc5c(c4)OCO5)cc3C(=O)N2C)O1`?
PAX8 inh HTS: -33.0; HIV Env fusion: -6.8[16.7 µM]

How did C[C@H](NC(=O)C[C@H]1C[C@H]2c3cc(NC(=O)c4cccnc4)ccc3O[C@H]2[C@@H](CO)O1)c1ccccc1 do in these assays?
PAX8 inh HTS: -3.4; HIV Env fusion: -1.9[16.7 µM]

Results for NC(=O)CC(NC(=O)Cc1ccc(Cl)cc1)c1ccc(NC2CCCCC2)c([N+](=O)[O-])c1 (stereo not given) ?
N-glyco inh: 45.3*; PAX8 inh HTS: 27.9; HIV Env fusion: -1.5; Shn3 3UTR inh: 19.5; EBV LMP1 NFkB: 3.4

How did CCN(CC)S(=O)(=O)c1ccc(N2CCOCC2)c(NC(=O)c2ccc(OC)c([N+](=O)[O-])c2)c1 do in these assays?
N-glyco inh: -3.1; PAX8 inh HTS: 18.0; HIV Env fusion: -7.5; NSD2 HMT inh: -3.8; EBV LMP1 NFkB: 1.3

Results for OCCN1CCOCCOc2ccccc2OCCOCC1 ?
N-glyco inh: -5.0; PAX8 inh HTS: 12.4; HIV Env fusion: 0.4; Shn3 3UTR inh: -2.0; NSD2 HMT inh: 0.5; EBV LMP1 NFkB: 0.4

What do the screens show for `O=C(/C=C/Nc1ccc(Br)cc1F)c1ccccc1`?
N-glyco inh: -19.2; PAX8 inh HTS: -25.6; HIV Env fusion: -76.5; Shn3 3UTR inh: 26.3; NSD2 HMT inh: -1.2; EBV LMP1 NFkB: 65.3*

What do the screens show for `C[C@@H]1CN([C@@H](C)CO)C(=O)c2cc(NC(=O)Cc3cn(C)c4ccccc34)ccc2O[C@@H]1CN(C)Cc1ccc(C(F)(F)F)cc1`?
PAX8 inh HTS: 10.6; HIV Env fusion: -63.4[16.7 µM]

How did Cc1ccccc1C(=O)N1CCN(c2ccc(NC(=O)CSc3ccc(Cl)cc3)cc2)CC1 do in these assays?
N-glyco inh: -8.2; Shn3 3UTR inh: 83.5; NSD2 HMT inh: -1.9; EBV LMP1 NFkB: 58.3*

Results for O=C(c1cccc(F)c1)N1CCCCN2[C@H](CO)[C@H](c3ccc(/C=C/c4ccccc4)cc3)[C@H]2C1 ?
PAX8 inh HTS: 19.6

How did C[C@H](CO)N1C[C@H](C)[C@@H](CN(C)S(=O)(=O)c2ccc(-c3ccccc3)cc2)OCc2cn(nn2)CCCC1=O do in these assays?
N-glyco inh: 0.1; PAX8 inh HTS: 76.1*!; HIV Env fusion: -24.0; Shn3 3UTR inh: -8.0; EBV LMP1 NFkB: 4.0

How did CC(=O)N(C)C[C@H]1Oc2ncc(-c3cccc(F)c3)cc2C(=O)N([C@H](C)CO)C[C@@H]1C do in these assays?
HIV Env fusion: 0.8[16.7 µM]

What do the screens show for `Cc1[nH][nH]c(=O)c1C(c1c(C)[nH][nH]c1=O)c1cn(Cc2cccc3ccccc23)c2ccccc12`?
N-glyco inh: 11.1; Shn3 3UTR inh: 1.5; EBV LMP1 NFkB: 9.7

Results for O=C(N/N=C/c1cc([N+](=O)[O-])ccc1O)c1ccc(COc2ccc3c(c2)CCC3)o1 ?
N-glyco inh: -11.7; HIV Env fusion: 18.6; Shn3 3UTR inh: 87.8*; NSD2 HMT inh: -6.1; EBV LMP1 NFkB: -48.3

What do the screens show for `COC(=O)c1c(CC[C@@H](CO)NC(=O)N[C@@H](Cc2ccccc2)Cn2cc(-c3ccccc3)nn2)oc(C(=O)N2CCOCC2)c1C(=O)OC`?
PAX8 inh HTS: 10.3; HIV Env fusion: 7.1[16.7 µM]

Results for C[C@@H]1CN([C@H](C)CO)C(=O)c2cccc(NC(=O)C3CCCCC3)c2O[C@H]1CN(C)Cc1ccccc1 ?
PAX8 inh HTS: 9.3; HIV Env fusion: 74.2*[16.7 µM]

Results for CC1=CN2C(=N)/C(=C/c3ccc([N+](=O)[O-])o3)C(=O)N=C2S1 ?
N-glyco inh: 1.8; PAX8 inh HTS: 14.3; HIV Env fusion: -34.6; Shn3 3UTR inh: 93.6*; NSD2 HMT inh: 5.2; EBV LMP1 NFkB: -24.0

How did Cc1noc(C)c1NC(=O)Nc1ccc2c(c1)C(=O)N([C@H](C)CO)C[C@H](C)[C@@H](CN(C)CC1CC1)OCCCC[C@H](C)O2 do in these assays?
PAX8 inh HTS: -24.0; HIV Env fusion: 10.4[16.7 µM]

What do the screens show for `COc1ccc(CN(C)C[C@@H]2OCCCC[C@H](C)Oc3ccc(NC(=O)Nc4ccc(OC)cc4)cc3C(=O)N([C@H](C)CO)C[C@@H]2C)cc1`?
PAX8 inh HTS: 5.4; HIV Env fusion: 19.7[16.7 µM]

How did CC(O)(c1ccncc1)c1nc(-c2cccc(C(F)(F)F)c2)cs1 (stereo not given) do in these assays?
N-glyco inh: -4.0; PAX8 inh HTS: -3.2; HIV Env fusion: 3.4; Shn3 3UTR inh: 85.2*; NSD2 HMT inh: -2.3

What do the screens show for `CC1Cc2nc(SCC(=O)NCc3ccccc3)n(Cc3ccccc3)c(=O)c2S1` (stereo not given)?
N-glyco inh: 6.1; PAX8 inh HTS: 16.7; HIV Env fusion: 71.6*; Shn3 3UTR inh: -4.1; EBV LMP1 NFkB: 0.0

Results for CCOc1ccc(Nc2nc(N)c3ccccc3n2)cc1 ?
N-glyco inh: -18.4; PAX8 inh HTS: 41.6; HIV Env fusion: -35.6; Shn3 3UTR inh: -6.5; NSD2 HMT inh: 3.6; EBV LMP1 NFkB: 53.4*

What do the screens show for `CN1C(=O)c2cc(NC(=O)Nc3cccc(Cl)c3)ccc2OC[C@@H]2O[C@@H](CC(=O)NCCc3ccncc3)CC[C@H]21`?
PAX8 inh HTS: 73.8*

How did CCCCc1c(-c2ccccc2OC)ncn1Cc1ccc(C(C)(C)C)cc1 do in these assays?
PAX8 inh HTS: 71.6*; HIV Env fusion: 19.9

How did CC(=O)c1sc(NC(=O)CCS(=O)(=O)c2ccc(C)cc2)nc1C do in these assays?
N-glyco inh: -7.5; PAX8 inh HTS: 84.8*; HIV Env fusion: 3.4; Shn3 3UTR inh: -7.4; NSD2 HMT inh: 1.0; EBV LMP1 NFkB: 4.2

What do the screens show for `CCOc1cc2c3c(c1)C(C)CC(C)(C)N3C(=O)C2=O` (stereo not given)?
N-glyco inh: 11.0; HIV Env fusion: 103.5*; Shn3 3UTR inh: 11.9; NSD2 HMT inh: 1.4; EBV LMP1 NFkB: -3.5

What do the screens show for `Cc1ccc(S(=O)(=O)N[C@H]2C=C[C@@H](CC(=O)NC3CCCCC3)O[C@@H]2CO)cc1`?
PAX8 inh HTS: -7.5; HIV Env fusion: -12.8[16.7 µM]

Compound activity (PubChem)
